Measured values from publication PMC4336329 (PLoS ONE, 2015).
The campaign covered roughly 310,000 compounds. About 14,000 (4.5%) showed an effect of 50% or more. The effect is printed as a negative number. What follows is part of a selection rich in strong results, with near analogues and random picks from the rest.

Each compound was assayed against human ether-à-go-go-related gene (hERG) potassium channel (human, UniProt Q12809) (assay: primary screen, population patch clamp on CHO cells stably expressing hERG; higher = less effect of the substance).
human ether-à-go-go-related gene (hERG) potassium channel, sequence (Q12809 whole entry, looked up): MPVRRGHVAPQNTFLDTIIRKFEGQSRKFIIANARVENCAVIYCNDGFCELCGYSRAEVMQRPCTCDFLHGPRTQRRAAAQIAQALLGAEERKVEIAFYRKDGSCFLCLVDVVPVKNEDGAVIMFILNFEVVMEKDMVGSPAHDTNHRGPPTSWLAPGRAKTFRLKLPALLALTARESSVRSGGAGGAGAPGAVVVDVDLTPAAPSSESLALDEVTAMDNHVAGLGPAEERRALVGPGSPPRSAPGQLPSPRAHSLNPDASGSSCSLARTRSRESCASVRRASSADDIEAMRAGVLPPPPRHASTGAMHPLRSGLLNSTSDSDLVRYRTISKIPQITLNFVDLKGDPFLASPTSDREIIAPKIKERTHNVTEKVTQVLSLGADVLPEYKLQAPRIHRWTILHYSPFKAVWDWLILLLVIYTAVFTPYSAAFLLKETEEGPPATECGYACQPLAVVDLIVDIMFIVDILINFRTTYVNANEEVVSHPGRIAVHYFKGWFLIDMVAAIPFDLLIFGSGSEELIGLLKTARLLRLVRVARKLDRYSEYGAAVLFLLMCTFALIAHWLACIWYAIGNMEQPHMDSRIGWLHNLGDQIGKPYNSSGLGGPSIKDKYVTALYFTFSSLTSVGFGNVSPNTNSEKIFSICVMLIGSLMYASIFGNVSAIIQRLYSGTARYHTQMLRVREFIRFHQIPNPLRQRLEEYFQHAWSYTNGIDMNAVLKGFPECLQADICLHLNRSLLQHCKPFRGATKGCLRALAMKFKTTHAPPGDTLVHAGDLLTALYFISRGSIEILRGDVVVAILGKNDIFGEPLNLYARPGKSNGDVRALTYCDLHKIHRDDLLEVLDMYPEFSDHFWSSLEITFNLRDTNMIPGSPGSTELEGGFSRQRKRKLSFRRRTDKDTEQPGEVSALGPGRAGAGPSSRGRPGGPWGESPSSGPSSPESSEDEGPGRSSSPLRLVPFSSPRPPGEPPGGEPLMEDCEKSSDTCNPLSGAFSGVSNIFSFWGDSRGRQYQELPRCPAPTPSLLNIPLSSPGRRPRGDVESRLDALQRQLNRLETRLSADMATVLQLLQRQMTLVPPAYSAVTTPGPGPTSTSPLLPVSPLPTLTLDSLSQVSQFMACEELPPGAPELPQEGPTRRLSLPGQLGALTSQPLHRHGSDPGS
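Also: peak tail current of the secondary pulse compared with the same well before compound.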

Row | Structure (SMILES) | hERG current change (%, negative = inhibition) at 10uM [%]
1 | CC1(C)OC(C)(C)/C(=C/Nc2ccccc2)C1=O | 10.2
2 | O=C(O)c1cccc2c1/C(=N/Nc1ccc([N+](=O)[O-])cc1[N+](=O)[O-])c1ccccc1-2 | 19.7
3 | C=CCSc1n[nH]c(-c2cccs2)n1 | 14.4
4 | S=c1nc(-c2ccccc2)n(CCN2CCOCC2)c2c1CCCC2 | -13.4
5 | CCC(C)c1ccc(S(=O)(=O)N2CCN(C(C)CC(=O)O)CC2)cc1 (centres unmarked) | 3.41
6 | COc1ccc(C2/C=C\CN(C(=O)Nc3ccc(C(F)(F)F)cc3)CC(=O)N2Cc2ccc(F)cc2)cc1 (centres unmarked) | 6.55
7 | COc1ccc(/C(N)=N/OC(=O)c2ccc(C)c([N+](=O)[O-])c2)cc1 | -6.61
8 | CCOc1ccc(NC(=O)CN(C)C(=O)c2ccc(N3CCCCC3)c([N+](=O)[O-])c2)cc1OCC | -57.6
9 | O=C(Nc1ncccc1O)c1ccc(Cl)c(S(=O)(=O)N2CCCCCC2)c1 | -61
10 | Cc1ccc(CN2CCC(C(=O)Nc3cccc(-c4cccc(F)c4)c3)CC2)o1 | -69.1
11 | CC(=O)Nc1ccc2c(c1)C(=O)N(c1cccc3ccccc13)C2=O | -9.32
12 | Cc1nc(NC(=O)C(Cl)Cl)sc1C(=O)N(C)C | 5.44
13 | O=C(N/C(=C/c1ccc(Br)cc1)C(=O)N1CCOCC1)c1ccco1 | -24.1
14 | Cc1ccc(OCCC(=O)OCC(=O)Nc2cc(S(=O)(=O)N(C)C)ccc2C)cc1 | -26.6
15 | O=C(Cc1ccccc1)NCCC1=CCCCC1 | 9.32
16 | CCOC(=O)c1cc2occc2n1CC(=O)N1CCN(C(=O)c2ccco2)CC1 | -36.8
17 | COc1ccccc1N1CCN(C(=O)c2ccc(S(=O)(=O)N3CCCCC3)cc2)CC1 | -10.2
18 | C=CCc1cccc(CNc2nc3ccccc3n2CCN2CCOCC2)c1O | -6.61
19 | CNC(=O)c1c2c(nc3ccc(Br)cc13)CCCC2 | 1.9
20 | COc1cccc(CNC(=O)C2CCC(=O)N(CCc3cccc(F)c3)C2)c1 (centres unmarked) | -13
21 | O=C(CCCCn1c(=O)c2ccccc2n(CC(=O)NC2CCCC2)c1=O)NCc1ccco1 | -15.6
22 | COc1ccc(NC(=S)N(CCCN2CCN(C)CC2)Cc2cccs2)cc1 | -53.4
23 | NC(=S)Nc1ncc(C(F)(F)F)cc1Cl | 12.2
24 | CCOC(=O)c1c(N)nn(C(=O)C(C)C)c1-c1ccc(OC)cc1 | 22.1
25 | COc1ccc(C(C(=O)NC2CCCCC2)N(C(=O)c2snc(C(N)=O)c2N)c2ccc(OC)cc2OC)cc1 (centres unmarked) | 9.37
26 | CCN1CCN(Cc2ccc(NC(=O)Nc3ccccc3Cl)cc2)CC1 | -22.8
27 | COc1ccc(CNC(=O)COc2ccc(S(=O)(=O)N3CCCCC3)cc2)cc1 | 6.5

Row | Structure (SMILES) | hERG current change (%, negative = inhibition) at 10uM [%]
28 | CCCn1cc(CN2CCCC(C(=O)c3cccc(OC)c3)C2)c(C)n1 (centres unmarked) | -51
29 | CCCSc1cc(=O)n(-c2ccccc2)nc1C(=O)O | 15.7
30 | Cc1cc(C)cc(NC(=O)[C@@H](NC(=O)c2ccco2)C(C)C)c1 | 5.62
31 | O=C(CN1C(=O)S/C(=C\c2cccc(Cl)c2)C1=O)NC1C=CS(=O)(=O)C1 (centres unmarked) | 18.1
32 | COC(=O)c1ccc(N2CCN(C)CC2)c(NC(=O)c2sc3ccccc3c2Cl)c1 | 13.1
33 | O=C(CSc1nnnn1C1CCCCC1)Nc1cccc(NC(=O)c2ccco2)c1 | -27.8
34 | CC(=O)Nc1ccc(SCCC2CCCCN2C)cc1 (centres unmarked) | 7.77
35 | O=C(NCc1ccco1)/C(=C/c1cccc([N+](=O)[O-])c1)NC(=O)c1ccco1 | -56.8
36 | O=C(O)c1ccccc1C(=O)NCC(O)COc1ccc(Cl)cc1 (centres unmarked) | 2.34
37 | O=C1c2ccccc2C(=O)N1CCCn1c(=O)oc2ccccc21 | 11.4
38 | CN(CC(=O)Nc1cccc(F)c1)C(=O)CCC1CCCCC1 | 17.7
39 | O=C(CNc1cccc(S(=O)(=O)N2CCCCCC2)c1)Nc1cccc([N+](=O)[O-])c1 | -71.9
40 | CCn1c(CNC(=O)c2ccco2)nnc1SCC(=O)Nc1cc(C)c(C)cc1Br | -16.6
41 | O=C(Cn1nnc(-c2ccccc2Cl)n1)N1CCN(S(=O)(=O)c2ccc(Cl)cc2)CC1 | -18
42 | Cl.Nc1nonc1C(=O)NCCNCc1ccccc1OCc1ccc(F)cc1 | -65.9
43 | COc1ccc(OC)c(NC(=O)CCCN2C(=O)C3C4C=CC(C4)C3C2=O)c1 (centres unmarked) | -3.43
44 | COc1ccccc1CN1CCN(C(=O)COc2ccccc2)CC1 | -8.47
45 | CCOC(=O)c1cnc2c(ccc3ccccc32)c1NCCO | -26.4
46 | CCN1C(=O)[C@H]2[C@@H](c3ccc(C)cc3)N3C(=O)N(c4ccccc4)C(=O)[C@@]3(CC)[C@H]2C1=O | 3.81
47 | CCCCCCCCCCCC(=O)N/N=C/c1ccco1 | -11.2
48 | OCCC1CN(Cc2nc(-c3ccccc3)cs2)CCN1C1CCCC1 (centres unmarked) | -66.4
49 | CCCC(=O)NC(=S)Nc1sc2c(c1C(N)=O)CCC2 | 11.7
50 | COc1cccc(C(O)c2nc3ccccc3n2C)c1 (centres unmarked) | 3.27
51 | COc1cccc(-c2nn(-c3ccccc3)cc2CNC(C)Cn2cncn2)c1 (centres unmarked) | -42.5
52 | Cl.Clc1ccc(CN2C3=NCCCN3c3ccccc32)cc1 | -75.1
53 | CC(C)Cc1ccc([C@H](C)C(=O)O)cc1 | 7.11
54 | O=C(Nc1cccc(S(=O)(=O)N2CCOCC2)c1)C1CCCN(C(=O)c2ccc(Cl)cc2)C1 (centres unmarked) | -32.4

Row | Structure (SMILES) | hERG current change (%, negative = inhibition) at 10uM [%]
55 | CC(C)N(CCNCC(O)COc1ccc(C(C)(C)c2ccccc2)cc1)C(C)C.O=C(O)C(=O)O (centres unmarked) | -79
56 | COc1ccc(NC(=O)CN(C)C2CCCCC2)cc1Cl | -55
57 | CCOc1ccc(NC(=O)CSc2ccc3nnc(-c4cccnc4)n3n2)cc1 | -54.7
58 | Cn1c(N)c(C(=O)COC(=O)CCC2CCCCC2)c(=O)n(C)c1=O | -73.6
59 | OCCNc1nc(C2CC2)nc2c1nnn2Cc1ccccc1Cl | -0.392
60 | Cc1ccc(NC(=O)Cn2c(CCC(=O)O)ccc2-c2cccs2)cc1Cl | -75.3
61 | Cc1ccc(C2c3[nH]c4ccccc4c3C[C@H]3C(=O)N(c4ccccc4C(=O)NCCCN4CCOCC4)C(=O)N23)cc1 (some centres unmarked) | -54.6
62 | CCCCCN(C(=O)CCC(=O)OCc1ccccc1Cl)c1c(N)n(CCCC)c(=O)[nH]c1=O | -49.8
63 | COc1ccc(OCC(=O)Nc2ccc(C(=O)Nc3ccccc3C(=O)O)cc2)cc1 | 23.2
64 | COc1cc(CC(=O)OCC(=O)N2CC(C)CC(C)C2)cc(OC)c1OC (centres unmarked) | 30.9
65 | N#Cc1ccccc1S(=O)(=O)N1CCN(C(=O)c2cn(-c3ccccc3)nc2-c2cccnc2)CC1 | -48
66 | COc1cc(CN2CCCC(CO)(Cc3ccccc3C)C2)cc2c1OCO2 (centres unmarked) | -27.9
67 | CN(Cc1ccccc1)CC(O)COc1ccc(CNCCc2ccncc2)cc1 (centres unmarked) | -17.5
68 | C=CCn1c(SCC(=O)NC2CCS(=O)(=O)C2)nc2sc(CC)cc2c1=O (centres unmarked) | -47.8
69 | CCN(C(=O)CSc1nc2nc(C)cc(C)n2n1)C1CCS(=O)(=O)C1 (centres unmarked) | 20.5
70 | O=C(Nc1ccc2nc(C3CC3)n(Cc3ccccc3)c(=O)c2c1)C1CC1 | -6.15
71 | CC(=O)Nc1ccc2nc(CN3CCN(CC=C(C)C)C(CCO)C3)ccc2c1 (centres unmarked) | 11.5
72 | COc1ccc(-n2c(SCC(N)=O)nc3sc4c(c3c2=O)CCC4)cc1 | -16.9
73 | CC(NC(=O)COc1ccccc1)C(=O)NC1=NCCS1 (centres unmarked) | 0.963
74 | Cc1ccn2c(NC(=O)c3ccco3)c(-c3ccccc3)nc2c1 | -23.7
75 | Cc1nc(-n2nnc3ccccc32)c2c3c(sc2n1)CCCC3 | -50.1
76 | Cc1nc(SCC(=O)N2CCOCC2)c2c(=O)n(C)c(=O)n(C)c2n1 | 0.699
77 | CC(c1ccccc1)n1c(N2CCNCC2)nc2c1c(=O)[nH]c(=O)n2C (centres unmarked) | 6.32
78 | O=C(N/C(=C/c1ccccc1)C(=O)N1CCCCC1)c1ccccc1 | 29.9
79 | O=[N+]([O-])c1cccc(S(=O)(=O)Nc2ccc(S(=O)(=O)N3CCCC3)cc2)c1 | 2.95
80 | COc1ccc(C2=Nn3c([n+](C)c4ccccc43)SC2)cc1.[Br-] | -44.2
